Compound activity from PubChem.
Shown are actives, neighbours in structure and some others; about 11% of the full set was active somewhere.
HTT cytoprotect = qHTS Multiplex Assay to Identify Dual Action Probes in a Cell Model of Huntington: Cytoprotection (ATP); PC12 HTT-Q103 induced, cytoprotection, ATP luminescence, 40 h; Potency, µM (titrated, usually from 56.4 µM), usual class: activators; 0.14% of 230,000 active; AID 1471, 2008; active = well fitted curve in the direction sought with a large enough effect; inconclusive = small, poorly fitted or top-dose-only effect, or another doubt; inactive = no such curve, though single readings can be large; an effect the other way counts as inactive or inconclusive; also: nearly all actives have a fitted effect of over 45% in size
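Cells were plated at 1500 per well in phenol red-free DMEM with 5% equine and 5% calf serum. Tebufenozide (100 nM final) and compounds were added, then ATPlite reagent, and luminescence was read.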
ALDH1A1 inh = qHTS Assay for Inhibitors of Aldehyde Dehydrogenase 1 (ALDH1A1); Aldehyde dehydrogenase 1A1 (Homo sapiens), P00352; Purified ALDH1A1, NADH fluorescence, propionaldehyde substrate; Potency, µM (top dose mostly 75.3 µM), most hits filed as inhibitors; 7.3% of 220,000 active
HttQ103 aggreg = qHTS Multiplex Assay to Identify Dual Action Probes in a Cell Model of Huntington: Aggregate Formation (GFP). AID 1688, 2009. Potency, µM (top dose mostly 46.1 µM), most hits filed as inhibitors. 1.1% of 220,000 active. PC12 HttQ103-GFP aggregates, Acumen cytometry, 40 h; active = well fitted curve in the direction sought with a large enough effect; inconclusive = small, poorly fitted or top-dose-only effect, or another doubt; inactive = no such curve, though single readings can be large; an effect the other way counts as inactive or inconclusive; also: nearly all actives have a fitted effect of over 60% in size
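PC12/HTTQ103-GFP, ecdysone-inducible; teb 100 nM; cpd qHTS titration; GFP aggregates read on laser cytometer, Ex 488/Em 500-530 nm.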
HPGD inh = qHTS Assay for Inhibitors of HPGD (15-Hydroxyprostaglandin Dehydrogenase); 15-hydroxyprostaglandin dehydrogenase [NAD(+)] (Homo sapiens), P15428; purified HPGD, NADH fluorescence kinetic, PGE2 substrate; Potency, µM, usual class: inhibitors; 4.3% of 150,000 active; AID 894, 2007
Target sequence (P15428 whole entry, looked up): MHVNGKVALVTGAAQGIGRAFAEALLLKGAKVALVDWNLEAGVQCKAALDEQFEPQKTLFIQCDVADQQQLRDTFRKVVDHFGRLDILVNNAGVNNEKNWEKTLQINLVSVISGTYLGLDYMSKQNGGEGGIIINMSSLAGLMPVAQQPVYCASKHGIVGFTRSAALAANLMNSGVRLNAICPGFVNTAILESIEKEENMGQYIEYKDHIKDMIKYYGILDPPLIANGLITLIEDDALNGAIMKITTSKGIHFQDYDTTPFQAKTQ
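NADH formation kinetics: reaction with 30 uM PGE2 and 1 mM NAD+ (final), 20 nM enzyme, Tris-HCl pH 8 with Tween 20, after 15 min compound preincubation at room temperature. Fluorescence change, last versus first of five reads.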
PNC assembly inh = High Content Assay for Compounds that inhibit the Assembly of the Perinucleolar Compartment. PC3M PTB-GFP, PNC prevalence imaging, 16 h; stronger effect = lower value. activity change (PNC), negative = inhibition, % at 10 µM. 3.1% of 140,000 active. AID 2417, 2010;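 active = readout at or below -70, meaning at least 70% loss of cells showing the perinucleolar compartment, a nuclear body marking cancer cells; inconclusive = readout between -30 and a set limit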
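Compounds are pinned in duplicate onto adhered PC3M cells stably expressing GFP-tagged PTB and incubated 16 h at 37 C. Cells are then fixed, nuclei stained with Hoechst, and PNC-positive cells counted.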
GoLoco inh red = qHTS Assay for Inhibitors of RGS12 GoLoco Motif Activity (Red Fluorophore); Guanine nucleotide-binding protein G(i) subunit alpha-1 (Homo sapiens), P63096; Gai1:RGS12 GoLoco peptide FP, rhodamine, 10 min; Potency, µM (highest dose often 61.6 µM), actives largely listed as inhibitors; 0.44% of 230,000 active; active = well fitted inhibition curve with a large enough effect, not every such curve was filed as active; inactive = no such curve, though single readings can be large or run the other way; also: nearly all actives have a fitted effect of over 30% in size
Target sequence (P63096 whole entry, looked up): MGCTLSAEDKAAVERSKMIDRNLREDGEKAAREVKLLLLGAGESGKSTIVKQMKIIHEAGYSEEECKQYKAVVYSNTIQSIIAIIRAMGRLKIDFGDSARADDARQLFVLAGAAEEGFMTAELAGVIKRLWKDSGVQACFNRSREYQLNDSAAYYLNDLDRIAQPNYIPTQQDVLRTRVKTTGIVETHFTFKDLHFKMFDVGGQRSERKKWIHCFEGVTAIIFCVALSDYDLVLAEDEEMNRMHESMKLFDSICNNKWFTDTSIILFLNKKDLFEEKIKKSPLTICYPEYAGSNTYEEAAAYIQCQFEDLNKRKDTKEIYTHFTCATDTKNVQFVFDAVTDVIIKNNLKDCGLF
A number is an active result; i = inactive; ? = inconclusive; nt = not tested or not shown; ! = a repeat was not active; [ ] = remark or other dose. Unless noted, calls follow the shape of the dose curve; as a rule, active = well fitted inhibition curve with a large enough effect (not every such curve was filed as active); inconclusive = small, poorly fitted or top-dose-only effect, or another doubt; inactive = no such curve, though single readings can be large or run the other way.

SMILES | HTT cytoprotect | ALDH1A1 inh | HttQ103 aggreg | HPGD inh | PNC assembly inh | GoLoco inh red
NC1=NC([S][Hg][c]2ccc(N)cc2)c2ncn([C@@H]3O[C@H](CO)[C@@H](O)[C@@H]3O)c2N1 (some centres undefined) | nt | 0.1µM | nt | 0.05µM | nt | 0.5µM
CNC[C@H](O)c1ccc(OC(=O)C(C)(C)C)c(OC(=O)C(C)(C)C)c1 | i | i | i | i | nt | i
Nn1c(Cc2cccc3ccccc23)n[nH]c1=S | i | 22µM | i | nt | nt | i
CCCCN1C(=O)NC(=O)C2(Cc3cc(C)ccc3N(C)C2)C1=O (centres undefined) | i | 10µM | i | i | ? | i
COc1ccc(OCC(=O)N2CCN(Cc3ccc(SC)cc3)CC2)cc1 | i[10 µM] | i | i[9.22 µM] | nt | nt | i
O=C1C=C2C=C[C@@H]3C[C@@]2(O1)[C@H]1CCCCN31 | ? | i | nt | i | nt | i
C=C1C(=O)O[C@@H]2C[C@@H](C)[C@@H]3C=CC(=O)[C@@]3(C)[C@@H](O)[C@H]12 | ? | ? | 2.2µM | nt | nt | i
CN(C)CS/C(N)=N/[C@H](O)C(Cl)(Cl)Cl | i[10 µM] | 3.2µM | nt | i | nt | i[14.2 µM]
O=C(OCC(=O)c1ccc([N+](=O)[O-])cc1)/C(=C\c1ccc(Cl)cc1)NC(=O)c1ccccc1 | i | 12.6µM | i | i | i | i
CCOP(=S)(OCC)SCCSCC | i | 14.1µM | nt | i | nt | i
O=c1[nH]c(=O)n(C2CCCCC2)c(O)c1C=Nc1ccc(N2CCOCC2)cc1 | i[10 µM] | i | i | ? | -97 | i
C[C@H]1CC[C@@H]2[C@@H](C)[C@H]3[C@H](C[C@H]4[C@@H]5CC=C6CC(O[C@@H]7O[C@H](CO)[C@H](O)[C@H](O[C@@H]8O[C@H](CO)[C@@H](O)[C@H](O)[C@H]8O)[C@H]7O[C@H]7O[C@@H](C)[C@H](O)[C@@H](O)[C@H]7O)CC[C@]6(C)[C@H]5CC[C@]34C)N2C1 (some centres undefined) | i | 22.4µM | 22.4µM | i | nt | i
C[C@]12O[C@H](C[C@]1(O)CO)n1c3ccccc3c3c4c(c5c6ccccc6n2c5c31)CNC4=O | i | nt | 1.58µM | nt | nt | nt
COc1ccccc1[N+](=O)[O-] | i | 25.1µM | nt | i | nt | i
CCCc1[nH][nH]c(=O)c1C(c1ccccc1)C(C#N)C#N (centres undefined) | i[10 µM] | 22.4µM | i | ? | ? | i
Cc1[nH]n(-c2ccccc2)c(=O)c1C(c1cccc([N+](=O)[O-])c1O)c1c(C)[nH]n(-c2ccccc2)c1=O | i[10 µM] | 15.8µM | ? | 28.2µM | ? | i
C[C@@H]1C[C@H]2OC(=O)C3(CO3)[C@H]2[C@H](O)[C@]2(C)C(=O)C3OC3[C@@H]12 (some centres undefined) | i[10 µM] | nt | i[9.22 µM] | nt | nt | i
OC[P+](CO)(CO)CO | i | i | nt | i | nt | i
COc1ccccc1CCNCc1cc2c(cc1[N+](=O)[O-])OCO2 | i | ? | i | i | i | i
O=C1NS(=O)c2cc([N+](=O)[O-])cc([N+](=O)[O-])c21 (centres undefined) | i | 22.4µM | i | nt | nt | i
CC(=O)c1ccc(Oc2ccc(C(=O)c3ccc(C)c(C)c3)cc2[N+](=O)[O-])cc1 | i[10 µM] | 0.794µM | i | 7.08µM | ? | i
Cc1cccc(OCCn2cccc2/C=C2/C(=O)NC(=O)N(Cc3ccco3)C2=O)c1 | i[10 µM] | nt | i[9.22 µM] | nt | nt | i
C(=C/c1ccccc1)/CN1CCN(CCOC(c2ccccc2)c2ccccc2)CC1 | i | i | nt | i | nt | i
C/C=C\c1ccc(OC)cc1 | ? | i | i | i | nt | i
Cc1cc(/C=C2\C(=O)NC(=O)N(Cc3ccccc3)C2=O)c(C)n1C1CC1 | i | i | i | nt | nt | i
SMILES | HTT cytoprotect | ALDH1A1 inh | HttQ103 aggreg | HPGD inh | PNC assembly inh | GoLoco inh red
CC(=O)c1cn(Cc2ccccc2C#N)c2ccccc12 | i[10 µM] | 25.1µM | i[9.22 µM] | nt | nt | i
O=C1/C(=C\c2ccccc2)C[C@@]2(O)[C@H]3Cc4ccc(O)c5c4[C@@]2(CCN3CC2CC2)[C@H]1O5 | nt | i | nt | nt | nt | i
COc1cc2c3cc1Oc1c(O)c(OC)cc4c1[C@@H](Cc1ccc(cc1)Oc1cc(ccc1O)C[C@H]3N(C)CC2)N(C)CC4 | i[10 µM] | i[13.5 µM] | nt | i | nt | i[14.2 µM]
O=c1[nH]c(=O)n(-c2ccccc2)c(O)c1/C=C1/C(c2ccccc2)=Nc2ccccc21 | i[10 µM] | ? | i | 25µM | -91 | i
O=C1NC(=O)C(=Cc2ccc(N3CCN(C(=O)c4ccccc4)CC3)c([N+](=O)[O-])c2)C(=O)N1 | i | 11.2µM | i | nt | nt | i
CC[C@H](C)[C@H](NC(=O)[C@H](CCCN=C(N)N)NC(=O)[C@H](CCCN=C(N)N)NC(=O)[C@H](CC(C)C)NC(=O)[C@H](Cc1ccccc1)NC(=O)CNC(=O)CNC(=O)[C@@H](N)Cc1ccc(O)cc1)C(=O)O | i | i | nt | nt | nt | i
COc1ccc(CCNCc2cccc(C(F)(F)F)c2)cc1OC | nt | i | i | nt | nt | i
COc1ccc(CNC(=O)/C=C\c2ccc3[nH]cc(CCN(C)C)c3c2)cc1 | i[1.9 µM] | i | nt | i | nt | i
CN(CC(=O)Nc1ccc(N2CCOCC2)cc1)CC(=O)Nc1cccc(C#N)c1 | i[10 µM] | i | ? | i | i | i
O=C1N=C(N2CCCCC2)SC1=C1CCCCC1 | i | 8.9µM | i | 20µM | i | i
CC[n+]1c(-c2ccccc2)c2cc(N)ccc2c2ccc(N)cc21 | i | i | 14µM | 35µM! | nt | 5.6µM
C=CC(=O)OCC(CC)CCCC (centres undefined) | i | i | nt | i | nt | i
CCN(CC)c1ccc(CC2C(=O)N(C)C(=O)N(C)C2=O)cc1 | i | 4.5µM | i | i | ? | i
Cc1c(C=O)c2ccccc2n1Cc1ccccc1F | i[10 µM] | ? | i[9.22 µM] | nt | nt | i
COC(=O)C1=Nc2ccccc2/C1=C\c1c(O)n(-c2ccc(OC)cc2)c(=O)[nH]c1=O | i | 22µM | i | i | i | i
CCCc1[nH][nH]c(=O)c1C(c1ccc(Cl)cc1)C(C#N)C#N (centres undefined) | i[1.9 µM] | ? | i | 15.8µM | i | i
C[C@H]1O[C@H](O[C@H]2[C@H](O)[C@@H](O)[C@@H](O)[C@H](O)[C@@H]2O)[C@@H](N)C[C@@H]1NC(=N)C(=O)O | nt | ? | nt | i | nt | i
COC(=O)C1=Nc2ccccc2/C1=C\c1c(O)n(-c2ccc(Br)cc2)c(=O)[nH]c1=O | nt | i | i | 18µM | -124 | i
CN[C@H](Cc1ccccc1)c1cccc(OC)c1O | i[10 µM] | i[13.5 µM] | nt | i | nt | i[14.2 µM]
CCOP(=S)(OCC)Oc1cc(C)oc(=O)c1 | i[10 µM] | 7.9µM | i[9.22 µM] | nt | nt | i
Oc1cc(Cl)ccc1Cl | i | ? | nt | i | nt | i
CC1CC[C@@]2(OC1)OC1C(O)C3C4CC[C@H]5CC(O[C@@H]6O[C@@H](CO)[C@H](OC7OC(CO)C(O)C(OC8OCC(O)C(O)[C@H]8O)[C@@H]7O[C@@H]7OC(CO)[C@H](O)[C@@H](O[C@@H]8OC(CO)C(O)C(O)C8O)C7O)C(O)C6O)C(O)C[C@]5(C)C4CC[C@]3(C)C1C2C (some centres undefined) | i | i | nt | i | nt | i
COc1ccc(NC(=S)NCCN2CCOCC2)cc1 | i[10 µM] | 1.3µM | i[9.22 µM] | nt | nt | i
Oc1c(Br)cc(Br)cc1Oc1ccc(Br)cc1Br | nt | i | 12.6µM | 7.08µM | i | i
